Experimental data as given in PubChem BioAssay AID1159580 (chemical genetic matrix, 2015).
Out of some 5,500 compounds screened, about 2,000 (36%) were called active. Inconclusive results (about 18%) are left out. No stated cut-off is given here; in the data, active means normalized growth mostly below about 0.91 (no sharp cut-off); inconclusive means no clear call, values can overlap the other calls; inactive means mostly above about 0.92. This is one part of the list.

Test: chemical genetic growth profiling, strain panel (AID 1159580);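 further: tested at 20 µM; growth read once vehicle control cultures reached saturation at 30 °C; 1 = growth at the plate median or of vehicle wells; lower values mean less growth of the strain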
Conditions: S. cerevisiae deletion strains, growth OD

Measured: normalized growth

c1ccc2nc(N3CCNCC3)ccc2c1
inactive: locus YAL013W, strain DEP1, active compounds read low 0.992 | locus YAL021C, strain ccr4, active compounds read low 0.997 | locus YAL026C, strain drs2, active compounds read low 0.989 | locus YAL030W, strain snc1, active compounds read low 0.999 | locus YAL040C, strain CLN3, active compounds read low 1.02 | locus YBL061C, strain skt5, active compounds read low 1.01 | locus YBR009C, strain hhf1, active compounds read low 1.01 | locus YBR023C, strain chs3, active compounds read low 1.01 | locus YBR171W, strain sec66, active compounds read low 0.985 | locus YBR231C, strain swc5, active compounds read low 1.02 | locus YBR279W, strain paf1, active compounds read low 1.01 | locus YCL011C, strain gbp2, active compounds read low 0.97 | locus YCL016C, strain dcc1, active compounds read low 1.01 | locus YCL061C, strain MRC1 (second series), active compounds read low 1 | locus YCL061C, strain MRC1, active compounds read low 0.981 | locus YCL069W, strain vba3, active compounds read low 0.982 | locus YCR088W, strain abp1, active compounds read low 0.984 | locus YDL005C, strain med2, active compounds read low 1.01 | locus YDL040C, strain nat1, active compounds read low 1.01 | locus YDR001C, strain nth1, active compounds read low 0.982 | locus YDR069C, strain doa4, active compounds read low 0.975 | locus YDR137W, strain rgp1, active compounds read low 1.09 | locus YDR159W, strain sac3, active compounds read low 0.985 | locus YDR195W, strain ref2 1.01 | locus YDR297W, strain sur2, active compounds read low 1 | locus YDR334W, strain swr1, active compounds read low 1.01 | locus YDR335W, strain msn5, active compounds read low 1 | locus YDR363W, strain ESC2, active compounds read low 0.97 | locus YDR392W, strain spt3, active compounds read low 0.976 | locus YEL003W, strain gim4, active compounds read low 0.971 | locus YEL037C, strain rad23, active compounds read low 0.987 | locus YEL061C, strain CIN8 (second series), active compounds read low 0.988 | locus YER002W, strain NOP16, active compounds read low 1.03 | locus YER015W, strain faa2, active compounds read low 0.995 | locus YER016W, strain bim1, active compounds read low 1.01 | locus YER111C, strain swi4, active compounds read low 0.99 | locus YER155C, strain BEM2 (second series), active compounds read low 0.957 | locus YFR010W, strain ubp6, active compounds read low 0.985 | locus YGL167C, strain pmr1, active compounds read low 1.01 | locus YGL173C, strain kem1, active compounds read low 1.01 | locus YGL227W, strain vid30, active compounds read low 0.979 | locus YGL240W, strain doc1, active compounds read low 0.998 | locus YGL253W, strain hxk2, active compounds read low 1.01 | locus YGR078C, strain PAC10, active compounds read low 1.01 | locus YHR013C, strain ard1, active compounds read low 0.966 | locus YHR027C, strain rpn1, active compounds read low 1.01 | locus YHR030C, strain SLT2, active compounds read low 0.982 | locus YHR079C, strain IRE1, active compounds read low 0.993 | locus YHR142W, strain chs7, active compounds read low 0.968 | locus YJL092W, strain hpr5, active compounds read low 0.978 | locus YJL095W, strain BCK1 (second series), active compounds read low 1.01 | locus YJL095W, strain BCK1, active compounds read low 0.999 | locus YJL115W, strain asf1, active compounds read low 0.994 | locus YJL129C, strain trk1, active compounds read low 0.947 | locus YJL154C, strain vps35, active compounds read low 0.977 | locus YJL164C, strain tpk1, active compounds read low 1.01 | locus YJL166W, strain qcr8, active compounds read low 1.01 | locus YJL187C, strain SWE1, active compounds read low 1 | locus YJR066W, strain TOR1, active compounds read low 0.962 | locus YKL160W, strain elf1, active compounds read low 1 | locus YKR026C, strain gcn3, active compounds read low 0.981 | locus YKR091W, strain srl3, active compounds read low 1 | locus YLL001W, strain dnm1, active compounds read low 1.01 | locus YLL026W, active compounds read low 1 | locus YLL041C, strain sdh2, active compounds read low 1.01 | locus YLR027C, strain aat2, active compounds read low 1 | locus YLR113W, strain HOG1, active compounds read low 1.01 | locus YLR221C, strain rsa3, active compounds read low 1 | locus YLR258W, strain gsy2, active compounds read low 1.01 | locus YLR262C, strain YPT6 (second series), active compounds read low 1.03 | locus YLR320W, strain mms22, active compounds read low 1.02 | locus YLR342W, strain FKS1, active compounds read low 1.02 | locus YLR357W, strain rsc2, active compounds read low 1.04 | locus YLR370C, strain arc18, active compounds read low 1.01 | locus YLR384C, strain iki3, active compounds read low 1.01 | locus YML120C, strain ndi1, active compounds read low 1 | locus YMR058W, strain fet3, active compounds read low 0.989 | locus YMR125W, strain sto1, active compounds read low 0.99 | locus YMR129W, active compounds read low 0.99 | locus YMR205C, strain PFK2, active compounds read low 1 | locus YMR231W, strain pep5, active compounds read low 1.01 | locus YMR307W, strain GAS1, active compounds read low 1.01 | locus YNL071W, strain lat1, active compounds read low 0.999 | locus YNL128W, strain TEP1, active compounds read low 1.01 | locus YNL153C, strain GIM3, active compounds read low 0.958 | locus YNL175C, strain NOP13, active compounds read low 1.02 | locus YNL183C, strain NPR1, active compounds read low 0.95 | locus YNL197C, strain WHI3, active compounds read low 0.998 | locus YNL209W, strain ssb2, active compounds read low 0.998 | locus YNL224C, strain SQS1, active compounds read low 1.01 | locus YNL248C, strain rpa49, active compounds read low 0.996 | locus YNL322C, strain KRE1 (second series), active compounds read low 1 | locus YNR049C, strain mso1, active compounds read low 1 | locus YOR001W, strain rrp6, active compounds read low 0.995 | locus YOR070C, strain gyp1, active compounds read low 1 | locus YOR080W, strain dia2, active compounds read low 1 | locus YOR083W, strain WHI5 (second series), active compounds read low 1.02 | locus YOR083W, strain WHI5, active compounds read low 1.01 | locus YOR106W, strain vam3, active compounds read low 1.01 | locus YOR231W, strain MKK1, active compounds read low 0.99 | locus YOR265W, strain rbl2, active compounds read low 1 | locus YOR270C, strain vph1, active compounds read low 0.987 | locus YOR290C, strain snf2, active compounds read low 0.975 | locus YPL051W, strain arl3, active compounds read low 1.02 | locus YPL055C, strain LGE1, active compounds read low 0.988 | locus YPL078C, strain atp4, active compounds read low 0.984 | locus YPL106C, strain sse1, active compounds read low 1 | locus YPL240C, strain hsp82, active compounds read low 1.01 | locus YPL256C, strain CLN2, active compounds read low 0.988
